The source of these data is the supplement of paper PMC10681739.

This assay has as its target T1, ETS1 (UniProt P14921).
T1 sequence: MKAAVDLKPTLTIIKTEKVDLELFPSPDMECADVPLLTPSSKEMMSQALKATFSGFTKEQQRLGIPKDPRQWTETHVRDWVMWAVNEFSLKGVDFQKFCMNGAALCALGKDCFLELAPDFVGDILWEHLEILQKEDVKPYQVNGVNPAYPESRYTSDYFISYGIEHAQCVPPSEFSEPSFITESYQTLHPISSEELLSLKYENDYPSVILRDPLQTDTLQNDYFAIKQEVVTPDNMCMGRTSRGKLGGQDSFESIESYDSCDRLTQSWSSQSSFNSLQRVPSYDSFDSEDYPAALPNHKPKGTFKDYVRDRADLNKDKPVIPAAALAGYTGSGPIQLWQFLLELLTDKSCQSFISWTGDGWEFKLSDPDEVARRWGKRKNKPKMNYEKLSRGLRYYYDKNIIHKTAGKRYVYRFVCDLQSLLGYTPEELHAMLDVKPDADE
In words: ETS1 binding intensity (PBM fluorescence), ETS1 alone (arbitrary fluorescence units); higher = stronger binding. To be noted: ETS1 concentration 1 nM; RUNX1 concentration 0 nM.
In the case of GGGGCCCCGGATGCACTGAGCGGCTGCGGCGCGGCT, the ETS1 binding intensity worked out at 613.

For AGCGGATTCCGGACATAACAATCTACAGCGGTCTTA, the ETS1 binding intensity worked out at 444.

For the sequence GCACGTGTTTCCTGGGGCTGCACCACAGCACCACAC, the ETS1 binding intensity was determined as 444.

Consider TGGGGTTTCCTGGGGAGAAACTTAGCCCTACCACAC, for which the ETS1 binding intensity came to 527. For GGTGCCAAGGGCAGAGGATGTGGTGAGGTGTGGAGG the value was 999. For TGGCTGGGCAGGAAGGCCTGTGGCTTACGGTTCCTG, the ETS1 binding intensity stood at 551.

On to GAGAGCTGAGCGGAAGCTCAGCTGTGGGGCTGGTTG, for which the ETS1 binding intensity was found to be 1740.

For the sequence CTGCAGACAGGAGGATGTGGGCTTGCGCGCAAACAG, the ETS1 binding intensity stood at 675. With AATGTAGGAAATTCCACTGCATAATTTGTGGTAGTG the figure was 478; with CATCAAAAACAGAGGAAGCCACAGCAAATTGCTGCC, 523. With GTGGCTTCCTGCCATTGACAATTGCGGGATGGCTTT the figure was 529. For AGCACGTCCCCCTTCTTCCTCCCGCAGAGGGCCTGC the value was 454. The sequence CGTTATTTCCGGGGCTGGGTTAACGCAGCGGTTCCA returned an ETS1 binding intensity of 631. With TTCATCTACTTCCCGCCACACCCACAGAGAAGCCCA the figure was 469; with TATCACGTTTCCTGCTGCTGCACCGCGACCTCAGCT, 513; with CTTGTTATCCTTCCGGAGGCGGTAACTCATGAGAGA, 497.

Take ACAGCGCCTCTTCCTGCTCTACCACATCTGATGTCC: the ETS1 binding intensity was determined as 512.

Turning to ACGGACAGAATTTCCTCCCCCGTCACCACAGCGACC, the ETS1 binding intensity stood at 686.

Sequence GCTACGGGTTCCCCGGATGGAGCCGCAGTCCGGCCG returned an ETS1 binding intensity of 858. Turning to AACATTACGGAAGTTTCTCTACCCATGCGGTGTCTC, the ETS1 binding intensity was 521.

As to TTACTTCTCAGGAAGCGCTGTGGGGCTGGGGTTGCT, the ETS1 binding intensity worked out at 676.
